Source: PubChem
This is one part of a sample in which hits are shown more often than they occur.
Dicer inh: inhibitors of Dicer pre-microRNA processing, primary screen, biochemical, cat-ELCCA, chemiluminescence; z-score at 25 µM; Endoribonuclease Dicer (Homo sapiens), Q9UPY3; 47,000 tested, 6% active; cat-ELCCA pre-miR-21 Dicer processing; active compounds read high; in the data active = z-score above about 3, passing the limit was not always enough;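 also: plate controls were vehicle for no effect and no enzyme for full effect; higher signal means more uncleaved substrate so more Dicer inhibition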
* hit, by the source's call.

SMILES	Dicer inh
CCOC(=O)C1=C(C(=O)OCC)SC(=C2C(=S)C(C)(C)N(C(C)=O)c3cc(C)ccc32)S1	3.4*
O=S1(=O)NC(=NC2CCCCC2)c2ccccc21	1.4
COc1cc(OC)c(C(F)(F)F)cc1[N+](=O)[O-]	1.2
O=C(Nc1ccc2c(c1)C(=O)OC2)NC1CCCCC1	-1.1
O=C(O)c1cccc(Cn2cnc([N+](=O)[O-])n2)c1	-0.2
CC(C)(C)OC(=O)NC1CCN(C(=O)Nc2ccc(F)cc2F)CC1	0.45
CC1=C(C(=O)OC(C)C)C(c2ccc(Cl)cc2)C2=C(CC(c3ccccc3)CC2=O)N1 (configuration not stated)	2
CC1CN(c2ncnc3sc4c(c23)CCCC4)CC(C)O1 (configuration not stated)	0.64
COc1cc2nc(SCC(=O)Nc3ccc(F)c(Cl)c3)n(-c3ccccc3)c(=O)c2cc1OC	0.64
O/N=C1\CCCc2[nH]c3ccccc3c21	5.1*
Cc1cc(N=CNO)c2ccccc2n1	-0.52
Cc1onc(-c2ccccc2)c1C(=O)n1cccc1	-0.05
CCOC(=O)c1cnn(-c2ccccc2)c1NC(=O)CSc1nnc(-c2ccncc2)o1	-0.36
O=C(O)CCCC(=O)Nc1cccc2cccnc12	0.9
N=C1C(c2nc3ccccc3s2)=C(O)CN1C1CCCCC1	3.1*
Cc1n(CC(=O)c2ccc(F)cc2)c2ccccc2[n+]1C	4.8*
COC(=O)CSc1nc2sc3c(c2c(=O)n1-c1ccc(OC)cc1)CCCC3	24
CCOC(=O)CSC(=S)Nc1ccc(Cl)cc1	0.5
Cc1cc(C)c2c(C)c(C(=O)NN)sc2n1	-1.4
Cc1ccc(S(=O)(=O)Nc2cc(Cl)c(O)cc2C)cc1	4.3*
CCN(CC)CCOC(=O)c1ccc(N[C@@H]2O[C@H](CO)[C@@H](O)[C@H](O)[C@H]2O)cc1	-1.3
OCCCCCCN(Cn1nnc2ccccc21)Cn1nnc2ccccc21	0.54
CSc1sccc1/C=C(/C#N)S(C)(=O)=O	1.4
Cc1ccc2[nH]c(=S)n(Cc3ccc(C#N)cc3)c(=O)c2c1	-3.5
Cn1nccc1NC(=S)Nc1ccc(Cl)cc1	4*
SMILES	Dicer inh
O=S(=O)(Nc1ccc(O)c(-c2c(O)ccc3ccccc23)c1)c1ccc(Cl)cc1	8.5*
CCC1C2=C(CC(C)(C)CC2=O)Nc2c1c(C)nn2-c1ccccc1 (configuration not stated)	-2.6
COc1cccc(C(=O)Nc2nc(SCc3ccc(Cl)cc3)n[nH]2)c1	-0.48
Nc1cc(-c2ccc(Cl)cc2)nn1-c1ccc(F)cc1	-0.67
CC(=O)Nc1nc2ccc(NC(=O)c3c([N+](=O)[O-])cnn3C)cc2s1	1.1
CCOC(=O)/C(C#N)=C/c1ccccc1	-0.78
CC12CN3CC(C)(CN(C1)C3c1ccc(Cl)cc1)C2 (configuration not stated)	5.1*
NC(=NC(=O)CCn1c(=O)oc2ccccc21)c1ccc(Cl)cc1	-0.2
Cc1c(Cl)c([N+](=O)[O-])nn1CC(=O)Nc1c(F)cc(F)cc1Br	-0.5
O=c1cc(-c2cc(C(F)(F)F)cc(C(F)(F)F)c2)nc2cc(-c3ccccc3)[nH]n12	1.6
Nc1ccc2oc(-c3cccc4c(Br)cccc34)nc2c1	1.7
O=C(Cn1c(=O)n(-c2ccccc2)c(=O)c2cc(-c3ccccc3)sc21)c1ccccc1	-0.14
Cc1ccccc1-n1ncc(C(=O)O)c1C	0.31
COc1ccc(NC(=O)/C=C/c2ccc(Cl)cc2)cc1	-0.89
Cc1noc(C)c1S(=O)(=O)Nc1csc(C(F)(F)F)c1-c1ccccc1	-0.33
CCOC(=O)C1=NN(c2ccccc2)C2(C(=O)c3ccccc3C2=O)C1c1ccc(C)cc1 (configuration not stated)	-0.57
CCOc1ccc(C2C(C(=O)OC(C)C)=C(C)NC3=C2C(=O)CC(c2ccc(OC)cc2)C3)cc1 (configuration not stated)	0.91
CCOC(=O)Nc1cc(Cl)cc(Cl)c1	0.19
CCCc1c(Cc2c(F)cccc2Cl)c(=O)oc2cc(OC(=O)COC)ccc12	4.4*
COc1ccc(OC(=O)Nc2ccc(Cc3ccc(NC(=O)Oc4ccc(OC)cc4)cc3)cc2)cc1	2.5
Cc1cc(C)nc(Nc2ccccc2O)n1	2.5
O=[N+]([O-])c1cc2c(c(CSCCO)c1)OCOC2	1.5
CCOc1cc(C2C3=C(CCCC3=O)NC3=C2C(=O)CCC3)ccc1O	-1.3
O=C(CN1CCCCC1)N1c2ccccc2Sc2ccccc21	-0.03
CC(C)(C)c1ccc(-c2nc(NC(=O)CSc3nnc4ccccn34)ns2)cc1	3*
SMILES	Dicer inh
CNC(=S)N(C)NC(=S)Nc1cc(Cl)cc(Cl)c1	0.59
Cc1ccc(S(=O)(=O)Oc2c(Cl)cc(C(C)(C)C)cc2Br)cc1	-1.1
COc1cccc(C(=O)NCCN2CCN(c3ccc(Cl)cc3)CC2)c1	3.9*
O=C(Nc1nnc(COc2ccc(Cl)cc2)s1)c1ccco1	4*
CCOC(=O)c1ccc(CSc2n[nH]c(C)n2)o1	-1
COC(=O)C1CCCC(C(=O)OC)C1=O (configuration not stated)	0.03
CO/N=C(\C(=O)Oc1c(Cl)c(Cl)c(Cl)c(Cl)c1Cl)c1ccco1	0.75
COC(=O)c1ccc(C(=O)OC)nc1	3.9*
COC(=O)c1cc(=O)nc(NC(=O)Nc2c(-c3c(Cl)cccc3Cl)noc2C)s1	-0.74
c1ccc(Cc2nnc3sc(-c4ccco4)nn23)cc1	-0.3
COc1cccc(C2C3=C(CC(c4ccccc4)CC3=O)Nc3ccccc3N2C(=O)C2CC2)c1 (configuration not stated)	3.7*
FC(F)(F)c1cc(Cl)c2nsnc2c1	4.5*
COCc1nnc(NC(=O)COc2ccc(Cl)cc2)s1	0.02
O=c1[nH]c(=S)[nH]c2c1cnn2-c1ccc(F)cc1	0.35
CC1=C(C#N)C(c2ccccc2F)C2=C(CCCC2=O)N1 (configuration not stated)	6.6
S=C(NCc1csc2ccccc12)c1ccccc1	-1.4
